Data taken from PubChem BioAssay (NCI).
This is part of a sample that, as a whole, favours compounds with a hit. Of some 79,000 tested, about 15% had one in any assay. A number with no mark means an inactive call. Activity calls are given as the source filed them. No stated cut-off is given here; in the data, active means growth inhibition above about 70%; inactive means the rest.

Key:
[1] = NCI Yeast Anticancer Drug Screen. Data for the rad50 strain (AID 155);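 further: 0% = growth of vehicle-only cultures of the same strain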; conditions: S. cerevisiae rad50 strain growth inhibition, hits give high values
Method in brief: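 Inhibition values express reduced yeast growth in compound-treated cultures relative to vehicle-treated controls.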

[2] = NCI Yeast Anticancer Drug Screen. Data for the mec2-1 strain (AID 157); conditions: S. cerevisiae mec2-1 strain, hits give high values
Method in brief: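 Test agents were screened against the mec2-1 yeast strain, with defined DNA repair or cell cycle alteration. Growth was scored as inhibition against vehicle-only controls.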

[3] = NCI Yeast Anticancer Drug Screen. Data for the sgs1 mgt1 strain (AID 161);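 further: 0% = growth of cultures given vehicle only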; conditions: S. cerevisiae sgs1 mgt1 strain, hits give high values
Method in brief: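 Inhibition of yeast growth, normalised to vehicle-treated controls, is reported for a strain bearing genetic alterations in DNA damage repair.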

[4] = NCI Yeast Anticancer Drug Screen. Data for the cln2 rad14 strain (AID 165);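 further: 0% = growth equal to vehicle treated cultures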; conditions: S. cerevisiae cln2 rad14 strain, hits give high values
Method in brief: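 Growth of compound-exposed yeast (cln2 rad14 genotype) measured and expressed as inhibition relative to vehicle.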

[5] = NCI Yeast Anticancer Drug Screen. Data for the bub3 strain (AID 167); conditions: S. cerevisiae bub3 mutant strain, hits give high values
Method in brief: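 Steps: expose the mutant yeast strain to compound; grow alongside vehicle-treated cultures; measure growth; express inhibition against the vehicle cultures.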

[6] = NCI Yeast Anticancer Drug Screen. Data for the mlh1 rad18 strain (AID 175); conditions: S. cerevisiae mlh1 rad18 strain growth inhibition, hits give high values
Method in brief: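 In this whole-cell yeast screen, a strain with altered DNA damage repair is challenged with compound, and its growth is measured against matched vehicle-treated controls.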

[7] = at 5.0 µM (retest, dose inferred, filed as 0.5)
[8] = at 50.0 µM (retest, dose inferred, filed as 5.0)

Structure (SMILES)	growth inhibition [1, 7] [%]	growth inhibition [1, 8]	growth inhibition ([1]; at 50.0 µM)	growth inhibition [2, 7] [%]	growth inhibition [2, 8]	growth inhibition ([2]; at 50.0 µM)	growth inhibition [3, 7] [%]	growth inhibition [3, 8]	growth inhibition ([3]; at 50.0 µM)	growth inhibition [4, 7] [%]	growth inhibition [4, 8]	growth inhibition ([4]; at 50.0 µM)	growth inhibition [5, 7] [%]	growth inhibition [5, 8]	growth inhibition ([5]; at 50.0 µM)	growth inhibition [6, 7] [%]	growth inhibition [6, 8]	growth inhibition ([6]; at 50.0 µM)
COc1ccc(C(=O)CC2(O)C(=O)N(C)c3c(Cl)cc(Cl)cc32)cc1 (configuration not stated)	-1	61%	67.6%	3	56%	67.3%	4	63%	61.2%	-2	66%	62%	-2	65%	69%	-2	64%	87.2% (active)
CN(C)CC(CN(C)C)C(=O)c1ccc(Oc2ccc(Cl)c(Cl)c2)cc1	18	96% (active)	93.9% (active)	8	97% (active)	96.8% (active)	29	98% (active)	96.7% (active)	4	95% (active)	93.5% (active)	6	98% (active)	94.8% (active)	21	96% (active)	96.3% (active)
Oc1c(Cl)cc(Br)cc1Cl	44	95% (active)	84.7% (active)	19	99% (active)	92.9% (active)	11	93% (active)	96.5% (active)	3	99% (active)	78.5% (active)	13	99% (active)	89.3% (active)	12	97% (active)	91.8% (active)
NNCc1cc(Cl)c2cccnc2c1O	18	96% (active)	98.8% (active)	6	99% (active)	98.8% (active)	7	98% (active)	98.5% (active)	-8	98% (active)	97.5% (active)	-1	98% (active)	99% (active)	9	98% (active)	98.7% (active)
S=C(NC(=S)Nc1ccc(Cl)cc1)Nc1ccc(Cl)cc1	4	-4%	68%	1	2%	61.9%	5	8%	72.1% (active)	-9	-8%	50.8%	-4	2%	77.6% (active)	20	10%	78.7% (active)
CCN(CC)CCOc1ccc(/C=C/c2ccccc2)cc1	2	99% (active)	73% (active)	0	99% (active)	77.7% (active)	5	98% (active)	93.7% (active)	-5	99% (active)	56.7%	6	99% (active)	93.4% (active)	3	99% (active)	78% (active)
CCC[CH2][Sn]([CH2]CCC)([O]C(=O)c1cc(F)cc(F)c1)[O]C(=O)c1cc(F)cc(F)c1	54	54%	22.4%	26	26%	52.4%	65	65%	16.4%	18	18%	36.2%	21	21%	67.7%	21	21%	68.1%
[N-]=[N+]=Nc1ccc(SSCCC(=O)ON2C(=O)CCC2=O)cc1	24	97% (active)	98.6% (active)	20	98% (active)	98.8% (active)	40	98% (active)	98.3% (active)	4	97% (active)	97.8% (active)	2	97% (active)	98.7% (active)	38	98% (active)	98.5% (active)
C/C(=N\NC(=S)NCc1ccccc1)c1nccnc1C	23	98% (active)	90.9% (active)	19	99% (active)	89% (active)	35	99% (active)	82.9% (active)	35	98% (active)	85.9% (active)	52	99% (active)	83.3% (active)	27	98% (active)	91.7% (active)
